Results on 24 molecules are retold here after PubChem BioAssay (EPA / NIEHS).

Assay [1] can be described thus: ATG_M_19_CIS: Attagene CIS-FACTORIAL HepG2 Assay for M19 Transcription Factor (Internal Marker) (AID 2282939). Conditions: HepG2 Attagene CIS-FACTORIAL M19 internal marker reporter; actives raise or lower the signal. In outline:
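In this multiplexed cell assay, transiently transfected HepG2 reporter units report endogenous transcription-factor activity; after 24 hours of treatment, labelled reporter cDNA fragments are quantified by capillary electrophoresis and fitted bidirectionally against DMSO.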

The nature of assay [2]: ATG_ERE_CIS: Attagene CIS-FACTORIAL HepG2 Assay for Estrogen Response Element (ERE) (AID 2282940). Conditions: HepG2 ERE cis-reporter, Attagene RNA transcript; actives raise or lower the signal. In short, it runs like this: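 Measuring endogenous transcription factor output, the assay doses transfected HepG2 cells for 24 hours and quantifies reporter transcripts by fluorescent RT-PCR and capillary electrophoresis, with DMSO as baseline.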

Assay [3] is described as follows: ATG_Ets_CIS: Attagene CIS-FACTORIAL HepG2 Assay for human Erythroblast Transformation Specific (ETS) (AID 2282941). Conditions: HepG2 ETS cis-reporter transcription, actives raise or lower the signal. In outline:
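RT-PCR/capillary electrophoresis fluorescence read-out of reporter mRNA; HepG2 transient multi-reporter transfection; 24 h compound exposure; gain or loss of signal fitted bidirectionally relative to DMSO.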

Assay [4] addresses Hepatocyte nuclear factor 3-beta (Homo sapiens) (UniProt Q9Y261). Nature of the assay: ATG_FoxA2_CIS: Attagene CIS-FACTORIAL HepG2 Assay for human Forkhead box A2 (FOXA2) (AID 2282942). Conditions: HepG2 cis-reporter transcription factor activity, 24 h; actives raise or lower the signal. In outline: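 Fluorescence signal of reporter cDNA fragments, separated by capillary electrophoresis, reflects endogenous transcription factor activity in transfected HepG2 after 24 h. Both increases and decreases fitted against DMSO.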

Assay [5] can be described thus: ATG_FoxO_CIS: Attagene CIS-FACTORIAL HepG2 Assay for human Forkhead box O (FoxO) (AID 2282943). Conditions: HepG2 Attagene cis-reporter, FoxO element, mRNA; actives raise or lower the signal. In outline:
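HepG2 cells transiently transfected with cis-promoter-driven multiple reporter transcription units; 24 h after chemical dosing, reporter mRNA quantified by RT-PCR, fluorescent primer extension, HpaI digestion and capillary electrophoresis. Bidirectional fitting versus DMSO baseline.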

Assay [6] in a line: ATG_GATA_CIS: Attagene CIS-FACTORIAL HepG2 Assay for human GATA Binding Protein (AID 2282944). Conditions: HepG2 GATA cis-element reporter, Attagene multiplex mRNA; actives raise or lower the signal. In short, it runs like this:
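Measures endogenous transcription factor-driven reporter mRNA in HepG2 cells transiently carrying cis-regulated constructs. 24 h dosing; RNA via oligo(dT) reverse transcription, PCR, HpaI digestion, capillary electrophoresis; fitted relative to DMSO.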

The nature of assay [7]: ATG_GLI_CIS: Attagene CIS-FACTORIAL HepG2 Assay for human Zinc Finger Protein GLI1 (AID 2282945). Conditions: HepG2, Attagene cis-factorial reporter mRNA, GLI element; actives raise or lower the signal. In short, it runs like this:
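HepG2 cells transiently transfected with cis-promoter multiplexed reporter units report endogenous transcription factor activity. After 24 h chemical exposure, reporter mRNA was quantified by RT-PCR, 6-FAM labelling, HpaI digestion and capillary electrophoresis, with bidirectional fitting against DMSO.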

Assay [8] deals with Bile acid receptor (Homo sapiens) (UniProt Q96RI1). Nature of the assay: ATG_IR1_CIS: Attagene CIS-FACTORIAL HepG2 Assay for human Nuclear Receptor Subfamily 1 Group H Member 4 (NR1H4), IR1 submotif (AID 2282946). Conditions: IR1 reporter transcription, actives raise or lower the signal. In outline: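 Readout: reporter transcript levels by RT-PCR with fluorescent capillary electrophoresis, from HepG2 cells transiently transfected with multiplexed cis-regulated reporters and dosed 24 h. Gain- or loss-of-signal fitted versus DMSO negative control.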
Sequence of Bile acid receptor (Homo sapiens) (Q96RI1 whole entry, looked up): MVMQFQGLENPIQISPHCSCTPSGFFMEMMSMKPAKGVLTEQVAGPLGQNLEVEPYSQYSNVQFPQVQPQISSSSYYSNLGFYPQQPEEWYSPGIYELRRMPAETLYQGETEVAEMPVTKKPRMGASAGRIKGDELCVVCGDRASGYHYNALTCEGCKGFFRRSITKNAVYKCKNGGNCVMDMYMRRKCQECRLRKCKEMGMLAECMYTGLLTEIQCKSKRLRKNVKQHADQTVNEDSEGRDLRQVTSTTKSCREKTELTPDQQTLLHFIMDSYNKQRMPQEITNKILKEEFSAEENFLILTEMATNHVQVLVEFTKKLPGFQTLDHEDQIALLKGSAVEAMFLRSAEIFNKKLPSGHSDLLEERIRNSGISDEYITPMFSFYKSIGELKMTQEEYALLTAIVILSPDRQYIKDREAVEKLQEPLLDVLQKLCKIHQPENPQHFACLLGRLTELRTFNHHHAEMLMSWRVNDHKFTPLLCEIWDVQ

A short description of assay [9]: ATG_GRE_CIS: Attagene CIS-FACTORIAL HepG2 Assay for human Glucocorticoid Response Elements (GRE) (AID 2282947). Conditions: HepG2 GRE cis-reporter, Attagene multiplex mRNA; actives raise or lower the signal. In outline: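 HepG2, transient cis-reporter transfection, 24 h. Reporter mRNA: RT-PCR then CE, fluorescence. Fit both directions vs DMSO.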
The nature of assay [10]: ATG_ISRE_CIS: Attagene CIS-FACTORIAL HepG2 Assay for human Interferon Regulatory Factor 1 (IRF1) binding to an Interferon-Stimulated Response Element (ISRE) (AID 2282948). Conditions: HepG2 ISRE cis-reporter (Attagene), mRNA transcription readout; actives raise or lower the signal. In outline:
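Read-out: fluorescent RT-PCR products resolved by capillary electrophoresis, reporting endogenous transcription factor activity via ISRE-driven reporter mRNA in transfected HepG2 cells dosed for 24 h; gain or loss fitted relative to DMSO.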

Structures are written as SMILES. More than one record can exist for a structure, and the calls need not agree. Calls of active or inactive are those of the source. The calls were made as follows: active = hit-call score of the fitted dose curve at least 0.9, where 1 is the maximum; inactive = score below 0.9.

Sequence of Hepatocyte nuclear factor 3-beta (Homo sapiens) (Q9Y261 whole entry, looked up, the tested form may be a part): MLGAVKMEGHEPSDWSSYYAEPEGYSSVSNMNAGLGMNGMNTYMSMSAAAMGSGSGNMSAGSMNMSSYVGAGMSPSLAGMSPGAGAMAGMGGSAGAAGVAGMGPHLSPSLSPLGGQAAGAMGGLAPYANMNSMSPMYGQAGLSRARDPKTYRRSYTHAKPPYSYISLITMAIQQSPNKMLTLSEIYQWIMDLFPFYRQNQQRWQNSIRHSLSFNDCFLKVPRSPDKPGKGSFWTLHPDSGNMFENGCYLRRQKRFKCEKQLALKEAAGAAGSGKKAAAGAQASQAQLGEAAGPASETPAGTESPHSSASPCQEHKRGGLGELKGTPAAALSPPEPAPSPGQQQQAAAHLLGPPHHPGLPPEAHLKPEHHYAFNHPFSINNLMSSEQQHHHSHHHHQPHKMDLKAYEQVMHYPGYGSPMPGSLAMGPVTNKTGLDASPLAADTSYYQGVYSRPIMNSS

A word on the AC50: it is the concentration giving half of the maximal activity seen. Consider `c1ccc(-c2cccc(-c3ccccc3)c2)cc1`, for which the molecule was classed as inactive in [1], in assay [3], in [4], in assay [5], in [6] and in assay [7]. For the same molecule, the molecule was classed as inactive in assay [8]. The AC50 in assay [2] was 26.4 µM (active).

`CC(=Cc1ccccc1)[N+](=O)[O-]`: the call in assay [1], in assay [2], in assay [3], in assay [4] and in assay [9] was inactive. The AC50 in assay [5] is 11.1 µM (active); in assay [6] it was 16.8 µM (active); in [7] it was 20.1 µM (active); in [8], 5.55 µM (active); in assay [10], 7.14 µM (active).

`Cc1ccccc1OP(=O)(Oc1ccccc1C)Oc1ccccc1C`: the result in assay [1], in assay [3], in assay [4], in assay [5], in assay [6] and in assay [7] was inactive. Moreover, the result in [8] and in [9] was inactive. For the same molecule, the figures for the AC50 in assay [2] and in [10] were 3.04 µM (active) and 7 µM (active), respectively.

Turning to `CCCCC(CC)COC(=O)Cl` (configuration not stated), the result in [1], in [2], in assay [3], in [4], in [5] and in assay [6] was inactive. For the same molecule, the outcome in assay [7], in [8] and in [9] was inactive.

For the molecule `C=CCOC(F)(C(F)(F)F)C(F)(F)F`, the result in assay [1], in assay [2], in assay [3], in assay [4], in [5] and in [6] was inactive. Further, the outcome in [7], in assay [8], in assay [9] and in assay [10] was inactive.

As to `O=C/C(Cl)=C(/Cl)C(=O)O`, the call in [1], in assay [2], in assay [3], in [4], in assay [6] and in [7] was inactive. For the same molecule, in [9], the result was inactive. Moreover, the AC50 was 132 µM (active) in assay [5] and 46 µM (active) in [8].

As for `CCCCOC(C)=O`, the molecule was classed as inactive in assay [1], in assay [2], in [3], in [4], in [5] and in assay [6]. The call in assay [7], in [8] and in assay [10] was inactive. Further, in assay [6], the AC50 was 154 µM (active).

For `ClCc1ccccc1CCl`, the molecule was called inactive in assay [1], in assay [2], in assay [5], in assay [6] and in assay [9]. Also, the half-maximal activity concentration (AC50) in [3] is 15.7 µM (active); in assay [4], 33.4 µM (active); in assay [7], 33.4 µM (active); in [8] it was 33.4 µM (active); in assay [10], 45.9 µM (active).

Regarding `O=C(NC(=O)c1c(F)cccc1F)Nc1cc(Cl)c(Oc2ncc(C(F)(F)F)cc2Cl)c(Cl)c1`, the outcome in assay [1], in assay [2], in assay [3], in [4], in assay [5] and in assay [6] was inactive. In addition, the outcome in [7], in assay [8] and in assay [9] was inactive.

As for `Oc1cccc(-c2ccccc2)c1`, the outcome in assay [1], in assay [3], in assay [4], in assay [5], in assay [6] and in assay [7] was inactive. Further, the molecule was called inactive in assay [8], in assay [9] and in [10]. Moreover, the AC50 in assay [2] is 6.35 µM (active).

Turning to `O=C1C=CC(=O)c2ccccc21`, the call in assay [1], in assay [2], in assay [3], in [4], in assay [5] and in assay [6] was inactive. Moreover, the outcome in assay [7], in [8], in assay [9] and in assay [10] was inactive.

Consider `CNC(=O)CSP(=O)(OC)OC`, for which the result in assay [1], in [2], in assay [3], in assay [4], in assay [5] and in assay [6] was inactive. The molecule was called inactive in [7], in [8], in [9] and in assay [10].

As to `Nc1ccc(Br)cc1`, the molecule was called inactive in assay [1], in [2], in [3], in assay [4], in assay [5] and in assay [6]. Further, the outcome in assay [7], in assay [8], in assay [9] and in assay [10] was inactive.

In the case of `NNCCO`, the outcome in assay [1], in [3], in assay [4], in assay [5], in [6] and in assay [7] was inactive. Also, the call in assay [8] was inactive. In addition, the half-maximal activity concentration (AC50) in assay [2] was 25.4 µM (active).

`Cc1cc(C(C)(C)c2ccc(O)c(C)c2)ccc1O`: the molecule was called inactive in assay [1], in assay [4] and in assay [8]. For the same molecule, the AC50 in [2] is 0.265 µM (active); in assay [3], 20.2 µM (active); in [5], 72.8 µM (active); in [6], 91.3 µM (active); in assay [7], 74.7 µM (active).

Regarding `OC(Cc1ccccc1Cl)(Cn1cncn1)C1(Cl)CC1` (configuration not stated), the molecule was classed as inactive in assay [1], in assay [2], in assay [3], in assay [4], in assay [5] and in assay [6]. Besides, the molecule was classed as inactive in assay [7] and in assay [8].

For the molecule `C=CC(=O)[O][Sn]([CH2]CCC)([CH2]CCC)[CH2]CCC`, the molecule was called inactive in [1], in [3] and in assay [5]. Moreover, the AC50 in assay [2] was 0.0146 µM (active); in assay [4], 0.694 µM (active); in assay [6], 0.536 µM (active); in assay [7], 0.602 µM (active); in assay [8], 0.0956 µM (active); in assay [9], 0.412 µM (active).

With `N#CCCC(Br)(C#N)CBr` (configuration not stated), the result in assay [1], in [2], in [3], in assay [4], in assay [5] and in assay [6] was inactive. In [9], the outcome was inactive. Moreover, the concentration at half-maximal activity (AC50) was 53.6 µM (active) in assay [7], 53.9 µM (active) in assay [8] and 60.8 µM (active) in assay [10].

As for `Cc1cc(SCc2sc(-c3ccc(C(F)(F)F)c(F)c3)nc2C)ccc1OCC(=O)O`, the molecule was called inactive in assay [1], in [2], in assay [3], in assay [4], in assay [5] and in assay [6]. Moreover, the result in assay [7], in assay [8] and in assay [9] was inactive. Moreover, the AC50 in assay [10] is 42.8 µM (active).

`c1csc(-c2ccc(-c3cccs3)s2)c1`: the molecule was classed as inactive in assay [1], in assay [3], in assay [5], in assay [6], in [7] and in assay [8]. Further, in assay [9], the molecule was classed as inactive. The half-maximal activity concentration (AC50) in assay [2] was 7.65 µM (active); in assay [4] it was 4.46 µM (active); in assay [10], 3.41 µM (active).

As to `CC(C)(COCC1CO1)COCC1CO1` (configuration not stated), the molecule was classed as inactive in assay [1], in [2], in assay [3], in [4], in assay [5] and in assay [6]. Also, the result in assay [7], in assay [8], in assay [9] and in assay [10] was inactive.

As to `CC(C)[C@@H](Nc1ccc(C(F)(F)F)cc1Cl)C(=O)OC(C#N)c1cccc(Oc2ccccc2)c1` (some centres not stated), the result in assay [1], in assay [2], in assay [3], in assay [4], in assay [5] and in [6] was inactive. The molecule was called inactive in assay [7], in assay [8] and in [9].

As for `ClCCN1CCOCC1`, the molecule was called inactive in [1], in assay [2], in assay [3], in assay [4], in assay [5] and in assay [6]. The molecule was called inactive in [7], in assay [8], in assay [9] and in [10].

As for `Fc1cccc(Cl)c1CCl`, the call in [1], in assay [2], in assay [3], in [4], in assay [5] and in [6] was inactive. Further, the outcome in [7], in assay [8], in assay [9] and in assay [10] was inactive.
